Bioassay records as filed in PubChem BioAssay.
Rows were chosen to be rich in hits. Some 31% of all compounds tested hit in one or more screens of this group.
PLAP act: PLAP enzyme activators, biochemical, luminescence, HTS | purified PLAP enzyme, luminescent substrate read-out; hits give high values | activation fold at 20 µM | actives 1.2% (n = 96,000); in the data active = activation fold above about 2
CYP2C19 inhib: blockers of cytochrome P450 2C19 activity – biochemical, luminescence, ADME assay, primary screen; actives 21% (n = 96,000); CYP2C19 Supersomes, luciferin-H EGE luminescence, 30 min; P33261; inhibition, % at 5 µM;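 active = CYP2C19 inhibition above a set limit at 5 µM in the primary screen, cut at about 50% in these data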
CYP2C9 activ: human CYP2C9 activators, primary screen, biochemical, luminescence. activation factor at 5 µM. recombinant CYP2C9, luciferin-H conversion; hits give high values; factor 1 = untreated enzyme, 0 = blocked. actives 1.4% (n = 96,000). Cytochrome P450 2C9 (Homo sapiens), P11712;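 active = activation factor of 2 or more for CYP2C9 at a 5 µM dose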
Target sequence (P11712 whole entry, looked up): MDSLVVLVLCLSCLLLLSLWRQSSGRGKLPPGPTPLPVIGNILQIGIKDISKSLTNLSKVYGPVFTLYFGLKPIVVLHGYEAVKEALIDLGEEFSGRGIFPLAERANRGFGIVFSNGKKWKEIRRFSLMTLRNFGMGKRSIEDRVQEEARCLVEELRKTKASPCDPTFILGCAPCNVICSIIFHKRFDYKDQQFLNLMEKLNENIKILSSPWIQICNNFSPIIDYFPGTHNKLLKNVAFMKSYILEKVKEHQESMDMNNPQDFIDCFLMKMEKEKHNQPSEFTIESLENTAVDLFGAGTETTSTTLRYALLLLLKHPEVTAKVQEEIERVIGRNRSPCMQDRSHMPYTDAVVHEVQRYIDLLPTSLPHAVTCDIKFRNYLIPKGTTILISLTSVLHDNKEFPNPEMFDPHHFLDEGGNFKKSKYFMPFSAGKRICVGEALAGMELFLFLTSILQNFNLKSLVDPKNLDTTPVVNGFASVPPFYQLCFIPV
CYP2C19 activ: human CYP2C19 activators, primary screen, biochemical, luminescence; Cytochrome P450 2C19 (Homo sapiens), P33261; recombinant CYP2C19, luciferin-H EGE luminescence; hits give high values; 0 = fully inhibited enzyme, 1 = untreated enzyme; activation factor at 5 µM; 96,000 tested, under 10 active;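 active = activation factor of at least 2 at 5 µM in the primary screen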
CYP2C9 inhib: blockers of cytochrome P450 2C9 activity – biochemical, luminescence, ADME assay, primary screen | AID 777, 2007 | actives 20% (n = 96,000) | P11712 | inhibition, % at 5 µM | CYP2C9 Supersomes, luciferin-H conversion;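 active = blocking of liver enzyme CYP2C9 beyond about 50% at 5 µM, limit read from the data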
Large screens that a line does not name were inactive.

CCCCNC(=O)c1onc(CSc2ccc(C)c(C)c2)c1C(=O)O	CYP2C9 inhib 82.8
COc1cccc(C2C3=C(CC(C)(C)CC3=O)Nc3cc4c(cc32)OCO4)c1 (configuration not stated)	CYP2C19 inhib 71.8, CYP2C9 inhib 92.7
COc1ccc(C(=O)/C=C/Nc2cccc(O)c2)cc1	none
O=C(CSc1nnc(-c2ccccc2O)o1)N1CCc2ccccc2C1	CYP2C19 inhib 63.2
Clc1ccc(CSc2nnc(/C=C/c3ccccc3)o2)cc1	none
CCOc1ccc(N2CC(C(=O)Nc3ccc(F)cc3F)CC2=O)cc1 (configuration not stated)	none
Cc1cc(=O)n2c(n1)OC(CO)C2 (configuration not stated)	none
O=C(Nc1ccc(N2CCN(Cc3ccccc3)CC2)cc1)c1cccnc1	none
O=C(O)c1ccc(Sc2nnnn2-c2ccccc2)c([N+](=O)[O-])c1	none
Cc1cc(C)c2c(n1)nn1c(N3CCN(Cc4ccccc4)CC3)cc(C)nc21	PLAP act 2.1
COc1ccc2c(C(=O)CN3CCC(C)CC3)c[nH]c2c1	none
CCc1nnc(NC(=O)CSc2ncc(-c3ccccc3)n2C)s1	none
COC(=O)c1cc(CSc2nc3ccccc3[nH]2)oc1C	PLAP act 2.3, CYP2C19 inhib 98, CYP2C9 inhib 87
CCOC(=O)CCS(=O)(=O)c1nc(-c2ccccc2)cc(C(F)(F)F)n1	none
COc1ccsc1C(=O)N1CCN(Cc2ccc3c(c2)OCO3)CC1	CYP2C19 inhib 85.2
Cc1cc(C)n(-c2nnc3n2N=C(c2ccccc2)CS3)n1	CYP2C19 inhib 51
Cc1ccc(-c2cc(C(=O)Nc3nn[nH]n3)c3ccccc3n2)cc1	none
CCN(CC)c1ccc(NC(=O)CC2Oc3ccccc3NC2=O)c(C)c1 (configuration not stated)	none
O=C(CSc1nnc(Cn2c(=O)sc3ccccc32)n1CCc1ccccc1)N1CCOCC1	none
O=C(CSc1nnc(CN2CCOCC2)n1-c1ccccc1)N1CCc2ccccc21	CYP2C9 inhib 63.3
COc1cc(OC)cc(OCC(O)Cn2cnc3cc(C)c(C)cc32)c1 (configuration not stated)	CYP2C19 inhib 85, CYP2C9 inhib 57
Clc1ccc(Nc2nc(-c3cccnc3)cs2)cc1	CYP2C19 inhib 83
CCN(CC)S(=O)(=O)c1cccc(-c2nnc(SC(C)C(N)=O)n2CCc2ccccc2)c1 (configuration not stated)	CYP2C9 inhib 55.6
O=C(O)C1CCC(=O)N1C1CCCC1 (configuration not stated)	none
Cc1ccccc1-c1nc(CS(=O)CC(=O)NCCCN(C)c2ccccc2)c(C)o1 (configuration not stated)	none
CCOC(=O)c1ccccc1NC(=O)Cn1c(-c2nonc2N)nc2ccccc21	CYP2C19 inhib 75.9, CYP2C9 inhib 92.1
COc1ccc(-c2cc(C(=O)OCC(=O)N3CCCC3)c3ccccc3n2)cc1	CYP2C19 inhib 50, CYP2C9 inhib 78
CCN(CC)S(=O)(=O)c1cccc(-c2nnc(SCCCC(=O)c3ccc(F)cc3)o2)c1	CYP2C19 inhib 95, CYP2C9 inhib 87
O=P(COc1ccccc1)(c1ccccc1)c1ccccc1	CYP2C9 inhib 72
Cc1nc2cc(NC(=O)N3c4ccccc4CC3C)ccc2n1C (configuration not stated)	none
CCOC(=O)C1=C(C)NC(C)=C(C(=O)OCC)C1C(=O)OCC(=O)c1ccc2c(c1)OCCO2	CYP2C19 inhib 68, CYP2C9 inhib 85
O=c1cc2c(nn1Cc1cccc(Cl)c1)-c1ccccc1CC2	CYP2C19 inhib 84.1, CYP2C9 inhib 99.5
CCC(=O)Nc1cc(-c2nn(C)c(=O)c3ccccc23)ccc1N1CCOCC1	PLAP act 2, CYP2C9 inhib 62.5
CC(NS(=O)(=O)c1ccccc1)C(c1cccs1)N1CCN(C)CC1 (configuration not stated)	CYP2C19 inhib 63
O=C1OCCC1Sc1nc2ccccc2[nH]1 (configuration not stated)	none
Cc1sc2ncn(CC(=O)OCC(=O)NC(C)(C)C)c(=O)c2c1C	none
COc1ccc(CC(=O)n2nc(-c3ccccc3)nc2NCc2ccco2)cc1	CYP2C9 inhib 56
Cc1cc(C)c2nc(N3CCCN(C(=O)c4ccco4)CC3)c(C#N)cc2c1	CYP2C19 inhib 73, CYP2C9 inhib 87
Cc1ccc2oc3nc(C)c(C(=O)O)cc3c(=O)c2c1	CYP2C19 inhib 60.5
O=P(O)(CCc1ccncc1)CN1CCCCC1	none
COC(=O)c1ccc(NC(=O)CSCc2ccc(C)cc2)cc1	CYP2C19 inhib 75, CYP2C9 inhib 90
CCOC(=O)c1c(NC(=O)CSc2nc3ccccc3o2)sc(C)c1C	none
O=C(COc1ncnc2sccc12)N1CCN(S(=O)(=O)c2ccc(Cl)cc2)CC1	none
Cc1cc(=O)[nH]c(SCc2nnc(-c3ccccc3)o2)n1	none
CCNc1nc(Oc2ccc(Cl)cc2Cl)cc(C(F)(F)F)n1	CYP2C9 inhib 62.9
Cc1cc(S(=O)(=O)NCCc2ccccc2)c(C)s1	none
C/C(N)=C(/C#N)C(=O)CSc1nnc(-c2ccccc2Br)o1	CYP2C19 inhib 96
Cc1c(C(=O)Nc2ccc(N3CCOCC3)cc2)oc2ccccc12	none
CCOc1ccccc1Nc1nnc(SCC(=O)N2CCCC2)s1	CYP2C9 activ 2.3
Cc1occc1-c1nnc(SCC(=O)N2CCc3ccccc32)o1	CYP2C19 inhib 74.3
COc1cc(OC)cc(-c2nnc(Nc3nc4c(F)cccc4s3)o2)c1	PLAP act 2.6
CCC(C)(C)n1nnnc1CN(Cc1cc2cc(OC)c(OC)cc2[nH]c1=O)C1CCCC1	none
CCOC(=O)c1c(C)nc2ccccn12	none
O=C1C2CC=C(Cl)CC2C(=O)N1CN(Cc1ccco1)CN1C(=O)C2CC=C(Cl)CC2C1=O (configuration not stated)	none
N#Cc1ccc(OCc2nnc(SCC(=O)N3CCCc4ccccc43)n2-c2ccccc2)cc1	CYP2C19 inhib 85.2, CYP2C9 inhib 86.8
Cc1nn(Cc2ccc(C(=O)Nc3nccs3)cc2)c(C)c1Cl	none
O=C(Nc1ccc2nn(-c3ccccc3)nc2c1)c1ccc2c(c1)OCO2	none
Cc1ccc(-c2nnc(SCC(=O)Nc3ccccc3N3CCOCC3)o2)cc1	none
Clc1ccc(OCCCNCc2ccccc2)c(Br)c1	CYP2C19 inhib 63.0
COCCn1nnnc1C(c1cccc(C#N)c1)N1CCCCCC1 (configuration not stated)	CYP2C19 inhib 68
CCCCNc1nnc(SCC(=O)N2CCN(S(=O)(=O)c3ccc4ccccc4c3)CC2)s1	CYP2C19 inhib 79, CYP2C9 inhib 87
Cc1cc2ccccc2n1CCNC(=O)c1ccc(S(=O)(=O)N2CCOCC2)cc1	none
COc1cccc(N2C(=O)C3CCCN3C2c2ccc(Cl)cc2)c1 (configuration not stated)	CYP2C19 inhib 69, CYP2C9 inhib 50
CCC(C)C(NC(=O)C(N)CC(C)C)C(=O)NC(CCC(=O)OCc1ccccc1)C(N)=O (configuration not stated)	none
CCOC(=O)C1=C(C)OC(N)=C(C#N)C1c1cc2c(cc1Br)OCO2 (configuration not stated)	CYP2C19 inhib 93.3
O=c1oc2c(CN3CCCCCC3)c(O)ccc2cc1-c1nc2ccccc2[nH]1	PLAP act 2.4
